# Source: PubChem BioAssay
# Only some compounds are listed: those with a hit (about 7.9% of all), similar ones and a draw of the others.
# Marburg entry inh = blocks Marburg virus binding to or entry into cells; Potency, µM (series often up to 37.8 µM), actives largely listed as inhibitors; Marburg virus pseudotyped entry inhibition, cell reporter; 1.8% of 300,000 active; AID 540276; calls by dose curve; tested in HEK293 cells
# LASV entry inh = inhibitors of Lassa virus binding or cell entry; Lassa virus pseudotype entry inhibition, cell reporter; Potency, µM (titrated, usually from 37.9 µM), hits mostly inhibitors; 1.2% of 300,000 active; AID 540256; calls by dose curve; tested in HEK293 cells; further: nearly all actives have a fitted effect of over 50% in size
# FMDV antiviral = blocks foot and mouth disease virus. FMDV antiviral cell-based qHTS. Potency, µM (series often up to 57.9 µM), most hits filed as inhibitors. 1.2% of 410,000 active; calls by dose curve; tested in HEK293T cells; further: read-out not given here; nearly all actives have a fitted effect of over 45% in size
# HCMV antiviral = inhibitors of human cytomegalovirus. activity change, negative = inhibition, % at 57.5 µM. 4.5% of 410,000 active. AID 1259415. HFF cells, HCMV-luciferase reporter, 72 h; hits give low values; in the data active means activity change below about -60%; inconclusive means no clear call, values can overlap the other calls; inactive means above about -39%
#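 Steps: HFFs plated, 16 h 37C; compounds added; HCMV-luciferase added to MOI 1 PFU/cell; 72 h 37C; OneGlo reagent, 5 min room temperature; luminescence read, normalized to controls.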
# HCV inh = blocks hepatitis C virus | Huh7.5.1 HCVcc-Cre infection, luciferase reporter, 44 h | Potency, µM (titrated, usually from 41.8 µM), hits mostly inhibitors | 3.4% of 340,000 active | AID 651820; active means well fitted inhibition curve with a large enough effect; inconclusive means small, poorly fitted or top-dose-only effect, or another doubt; inactive means no such curve, though single readings can be large or run the other way
#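 Whole-lifecycle infectious HCVcc-Cre system; cells 1,000/well, compound then virus (~0.5 moi) added 4 h after plating, 44 h culture. Luciferase read 15 sec following 15 min substrate incubation, room temp.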
# Hits are given with their value; - = inactive; ? = inconclusive; . = no result given; + = active, no number; [ ] = dose if it differs, or a comment.
SMILES,Marburg entry inh,LASV entry inh,FMDV antiviral,HCMV antiviral,HCV inh
CCc1cc2c(nc1CC)CCN(CCC(C)=NO[C@@H](C)CN1CCCc3nc(C)c(C)cc31)C2,-,.,.,.,.
COC(=O)[C@]1(C#N)[C@H](CC(C)C)C(=O)N(Cc2ccc(Cl)cc2)[C@@H]1c1ccc(OC)cc1,.,.,.,-,.
Cn1cccc1C(=O)OCC(=O)N1CCc2ccccc2C1,.,.,-,-61,.
CCOC(=O)C1(C(=O)OCC)CCN(S(=O)(=O)c2ccccc2)CC1,-,-,-,-,-
COc1cccc(NC(=O)CCNC(=O)Cn2cnc3ccccc3c2=O)c1,-,-,-,-,.
O=C(NCCc1ccc(F)cc1)Nc1ccccc1Cl,-,-,-,-63,-
N#CC1C(=O)NC(=O)C(C#N)C12CCCC(C(F)(F)F)C2 (stereo not given),-,-,-,-,-
N[C@@]1(C(=O)O)CO[C@H]2[C@H](C(=O)O)[C@H]21,.,.,-,.,.
CCOC(=O)c1cccc(NC(=O)CN2CCN(c3ccc(OC)cc3)CC2)c1,-,1.12µM,-,-,-
COc1ccc(-c2nn(-c3ccccc3)cc2C(=O)O)cc1N,.,.,-,-,-
CCN(CC)CCN1c2ccccc2Sc2ccc3ccccc3c21,10µM,-,-,?,?
Cc1ccc(CNC(=O)CCCc2c[nH]c3ccccc23)cc1,-,-,-,-,-
Nc1nccc(SCc2ccc(Cl)cc2Cl)n1,-,?,-,-,-
COc1ccc(C(=O)CN2C(=O)N(c3cc(C)ccc3C)S(=O)(=O)c3ccccc32)cc1,.,-,-,-,.
Cc1oc(-c2cccc(NC(=O)c3ccccn3)c2)nc1CNC(=O)c1cc(F)c(F)cc1F,.,.,-,.,.
CO[C@H](C1CCCCC1)[C@H](C)C=CCC(=O)OCCCc1ccccc1,-,?,.,.,.
CCOCCCNC(=O)c1ccc(N(C)S(=O)(=O)c2ccc(OC)cc2)cc1,-,-,-,-103.3,-
Cc1cccc(OCC(=O)N(Cc2ccc(C(C)(C)C)cc2)Cc2ccco2)c1,-,?,-,-82,.
CCCCN(CCCNC(=O)c1c(C)cc(=O)oc1C)c1ccccc1,-,-,-,-,4µM
Cc1ccc(-n2cccc2C(=S)N=P(N(C)C)(N(C)C)N(C)C)cc1,?,?,?,-80,?
Cc1cc2oc(=O)cc(CN(C)Cc3ccccc3)c2cc1C(C)C,?,-,-,-,8.9µM
Cc1cc(C)nc(NS(=O)(=O)c2ccc(N)cc2)n1,-,-,-,-65.7,-[8.37 µM]
S=C(NCc1ccccc1Cl)Nc1ccccc1Cl,.,.,-,-,-
N=c1ccn2c(n1)O[C@H]1[C@H](O)[C@@H](CO)O[C@H]12,?,?,-,-96,-
Cc1cccc(C2C3=C(Nc4[nH]n(-c5ccccc5)c(=O)c42)c2ccccc2C3=O)c1 (stereo not given),-,-,-,-88,-
SMILES,Marburg entry inh,LASV entry inh,FMDV antiviral,HCMV antiviral,HCV inh
Nc1nc(SCC(=O)Nc2ccc(Cl)cn2)n[nH]1,-,-,-,-,-
CCc1ccc(NC(=O)c2cnn(-c3ccccc3)c2C)cc1,10µM,?,-,-,?
Cc1cc2cc(C)c3nnc(SCc4ccccn4)n3c2cc1C,-,-,-,-65,?
O=C(O)Cn1cc(C(=O)C(F)(F)F)c2ccccc21,?,-,-,-,-
CN(C)c1ccc(Nc2ncnc3sc4c(c23)CCCC4)cc1,.,-,?,-89.5,.
O=C(CCC(=O)N1CCSc2ccccc21)NCc1ccccc1,.,.,-,-,-
COc1ccc(Br)cc1-c1nc2c(c(=O)[nH]c(=O)n2Cc2ccccc2)n1C,-,?,-,-,-
COc1cc(C)c(CN2CCOc3ccc(C(O)c4cccnc4)cc3C2)cc1C (stereo not given),.,.,-,.,.
CC(Oc1ccc(Cl)cc1Cl)C(=O)NNC(=O)c1ccncc1 (stereo not given),-,-,-,-,-
COc1cccc(N2CCN(c3nc(-c4ccccc4C)cc(=O)[nH]3)CC2)c1,.,.,-,-98.3,?
COc1cc(CN2CC(=O)N(c3ccc(C)cc3)C2=S)cc(OC)c1OC,?,-,-,-,?
c1ccc(-n2ncc3c(NCCCN4CCOCC4)ncnc32)cc1,?,?,-,-,-
C=CCNc1nc(-c2ccc(Cl)cc2)cs1,-,-,-,-,?
Cc1cc(C)c(NC(=O)c2ccc(CN3CCc4ccccc4C3)cc2)c(C)c1,?,16µM,?,-,8.9µM
O=c1cc(CN2CCN(c3ccc(F)cc3)CC2)c2cc3c(cc2o1)CCCC3,?,-,-,-62,-
Oc1ccc(/C=C/c2ccc3ccccc3n2)cc1,.,.,-,-67.8,?
COc1ccc(CNC(=O)c2cnn3c(C(F)F)cc(C)nc23)cc1OC,.,.,?,-,10µM
COC(=O)CN1[C@@]2(C#N)CCCC[C@@H]2C[C@H]2CCCC[C@]21C#N,-,.,.,.,.
Cc1cc(C)cc(NC(=O)c2ncn(-c3ccccc3)n2)c1,-,-,-,-,.
CCOCCCNC(=O)C(c1ccccc1)N(Cc1ccc2c(c1)OCO2)C(=O)c1ccc(NC(C)=O)cc1 (stereo not given),?,?,-,-,.
CCSc1nnc(NC(=O)NC(CC)(C(F)(F)F)C(F)(F)F)s1,?,?,?,-79,?
Cc1nc(N2CCN(c3ccccn3)CC2)c2c(C)c(C(=O)N3CCN(c4ccccc4F)CC3)sc2n1,7.9µM,?,?,-,32µM
COc1ccc(S(=O)(=O)NCc2ccncc2)cc1NC(=O)c1ccc(Cl)cc1,?,?,-,-63,?
CCOCCCn1c(=N)c(C(=O)NC(C)c2ccccc2)cc2c(=O)n3cccc(C)c3nc21 (stereo not given),?,-,?,-73.4,.
COc1cccc(-c2nc(NC(C)(C)C)c3ccccc3n2)c1O,-,?,25µM,-,?
SMILES,Marburg entry inh,LASV entry inh,FMDV antiviral,HCMV antiviral,HCV inh
CN(CC1CCCO1)S(=O)(=O)c1ccc(C(=O)Nc2nc3cc4c(cc3s2)OCO4)cc1 (stereo not given),.,.,-,-85.4,?
O=C(O)c1ccc(N/N=C/c2c[nH]c3ccccc23)cc1,.,.,6.31µM,-65.0,-
Cc1cc(-n2c(SCC(=O)Nc3ccc(Br)cc3)nc3n[nH]c(C)c3c2=N)ccc1Cl,.,.,-,-75.3,-
COc1ccc(-c2cnc3c(c2)CCC3(C#N)C#N)cc1,-,?,-,?,-
Cc1cccc(NC(=O)c2ccc(CNS(=O)(=O)c3ccc4c(c3)C(C)(C)C(=O)N4C)cc2)c1,.,?,35.5µM,-,.
CCOC(=O)C(=CNc1ccccc1Cl)C(=O)OCC,.,.,-,-61,?
CCOC(=O)Cc1csc(NC(=O)/C=C/c2cccc(Br)c2)n1,?,?,?,-,11µM
